Results on five compounds are retold here after PubChem BioAssay (Tox21).

Records with an inconclusive call do not appear. A number with no mark means an inactive call. The source made the active and inactive calls. Unless noted, calls come from the whole dose curve.

Assay [1] can be described thus: qHTS assay to identify small molecule antagonists of the peroxisome proliferator-activated receptor delta (PPARd) signaling pathway - cell viability counter screen (AID 743213; active = well fitted curve in the direction sought with a large enough effect in the repeat runs; an effect the other way counts as inactive or inconclusive; note: % is set by controls: 0 for no effect and ±100 for the full control effect; nearly all actives have a fitted effect of over 50% in size). The gist of the method:
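Luminescence from CellTiter-Glo, added after the bla read and incubated 30 min at room temperature, gives viability of HEK293H PPARd-bla cells exposed to compounds for 17 h at 37 C with 300 nM L165041.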
(In general: Quantitative high-throughput screening tests each substance at several concentrations.)

The nature of assay [2]: qHTS assay to identify small molecule agonists of the vitamin D receptor (VDR) signaling pathway - cell viability counter screen (AID 743224; active = well fitted curve in the direction sought with a large enough effect in the repeat runs; an effect the other way counts as inactive or inconclusive; note: series mostly up to about 63 µM; % is set by controls: 0 for no effect and ±100 for the full control effect; nearly all actives have a fitted effect of over 50% in size). The gist of the method:
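Luminescence from CellTiter-Glo, read after 30 min at room temperature, reports viability of VDR-bla cells treated with compounds for 16 h at 37C in the wells used for the beta-lactamase FRET read.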

The nature of assay [3]: qHTS assay to identify small molecule antagonists of the vitamin D receptor (VDR) signaling pathway - cell viability counter screen (AID 743225; active = well fitted curve in the direction sought with a large enough effect in the repeat runs; an effect the other way counts as inactive or inconclusive; note: % is set by controls: 0 for no effect and ±100 for the full control effect; nearly all actives have a fitted effect of over 50% in size). In outline: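 In this counter screen, VDR-bla HEK 293T cells receive test compound plus 3 nM final calcitriol for 16 h at 37C. Room-temperature steps of 2 h with the beta-lactamase substrate, then 30 min with CellTiter-Glo, precede the luminescence read.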

A short description of assay [4]: qHTS assay to identify small molecule agonists of the NFkB signaling pathway - cell viability counter screen (AID 1159515). Note: series mostly up to about 61 µM; % is set by controls: 0 for no effect and ±100 for the full control effect; nearly all actives have a fitted effect of over 55% in size. In outline:
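Luminescence from CellTiter-Glo (30 min, room temperature) gives viability, measured in the same wells as the beta-lactamase reporter read. Cells were NFkB-bla ME-180, 2,000 per well, treated 5 hr with compounds.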

A short description of assay [5]: qHTS assay to identify small molecule agonists of the endoplasmic reticulum stress response signaling pathway (AID 1159516; active = well fitted activation curve with a large enough effect in the signal ratio in the repeat runs, not every such curve was filed as active; the % refers to the signal ratio; note: % is set by controls: 0 for no effect and ±100 for the full control effect). The gist of the method:
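Read-out is beta-lactamase cleavage of a FRET substrate (405 nm excitation; 460 and 530 nm emissions) in ESRE-bla HeLa cells after a 5 hr compound exposure at 37 C. Substrate incubation ran 2 hr at room temperature.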

A short description of assay [6]: qHTS assay to identify small molecule agonists of the endoplasmic reticulum stress response signaling pathway - cell viability counter screen (AID 1159517).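 Note: HeLa cells carrying an ER stress response element beta-lactamase reporter; series mostly up to about 61 µM; % is set by controls: 0 for no effect and ±100 for the full control effect; nearly all actives have a fitted effect of over 50% in size.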 In outline: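 Counter-screen wells were identical to the reporter wells. Cells were plated at 1,500 per well and dosed for 5 hr, then read for luminescence 30 min after CellTiter-Glo addition.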
The nature of assay [7]: qHTS assay to identify small molecule antagonists of the retinoid-related orphan receptor gamma (ROR-gamma) signaling pathway - cell viability counter screen (AID 1159520; active = well fitted curve in the direction sought with a large enough effect in the repeat runs; an effect the other way counts as inactive or inconclusive). The gist of the method: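 Tet-on ROR gamma CHO cells were given compounds for 2 hr, then doxycycline hyclate at 1 uM final, and incubated 16 hr at 37 C. Viability was measured as ATP content by CellTiter-Glo luminescence.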

A short description of assay [8]: qHTS assay to identify small molecule agonists of the AP-1 signaling pathway (AID 1159526). Note: % is set by controls: 0 for no effect and ±100 for the full control effect.
Assay [9] concerns the target Retinoic acid receptor RXR-alpha (Homo sapiens) (UniProt P19793). As to the kind of experiment: qHTS assay to identify small molecule agonists of the RXR signaling pathway (AID 1159527). Note: % is set by controls: 0 for no effect and ±100 for the full control effect; nearly all actives have a fitted effect of over 35% in size. In outline: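 Fluorescence ratio readout (460 vs 530 nm) from GeneBLAzer RXR-alpha HEK 293T cells after 16 hr compound treatment; cells seeded 5 hr beforehand in low-serum, charcoal-stripped medium.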

The target in assay [10] is Peroxisome proliferator-activated receptor delta (Homo sapiens) (UniProt Q03181). The experiment in a line: qHTS assay to identify small molecule agonists of the peroxisome proliferator-activated receptor delta (PPARd) signaling pathway (AID 743212). Note: % is set by controls: 0 for no effect and ±100 for the full control effect. The gist of the method: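 Quantitative high-throughput agonist screen in a HEK293H beta-lactamase reporter line under UAS control. Compounds in DMSO, at 37 C. Fluorescence read after 2 h with FRET substrate at room temperature.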
Sequence of Peroxisome proliferator-activated receptor delta (Homo sapiens) (Q03181 whole entry, looked up): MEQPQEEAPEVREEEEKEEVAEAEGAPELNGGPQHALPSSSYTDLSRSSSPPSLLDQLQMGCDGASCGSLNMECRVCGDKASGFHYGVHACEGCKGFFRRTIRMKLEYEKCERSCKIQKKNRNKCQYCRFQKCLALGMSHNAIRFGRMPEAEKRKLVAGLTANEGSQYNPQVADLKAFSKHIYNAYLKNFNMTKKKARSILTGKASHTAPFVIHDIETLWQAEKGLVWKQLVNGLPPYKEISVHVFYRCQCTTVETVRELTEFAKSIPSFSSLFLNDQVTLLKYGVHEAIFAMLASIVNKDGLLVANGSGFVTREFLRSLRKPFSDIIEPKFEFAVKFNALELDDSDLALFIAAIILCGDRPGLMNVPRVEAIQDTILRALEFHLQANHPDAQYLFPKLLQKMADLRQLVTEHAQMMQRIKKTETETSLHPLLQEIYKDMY

The target in assay [11] is Bile acid receptor (Homo sapiens) (UniProt Q96RI1). The experiment in a line: qHTS assay to identify small molecule antagonists of the farnesoid-X-receptor (FXR) signaling pathway (AID 743217; active = well fitted inhibition curve with a large enough effect in the signal ratio in the repeat runs, not every such curve was filed as active; the % refers to the signal ratio; note: % is set by controls: 0 for no effect and ±100 for the full control effect). The gist of the method: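 HEK 293T FXR-UAS-bla, 5000 cells/well; compound + CDCA 50 uM final; 16 h, 37 °C; B/G FRET substrate 2 h RT; fluorescence.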
Sequence of Bile acid receptor (Homo sapiens) (Q96RI1 whole entry, looked up): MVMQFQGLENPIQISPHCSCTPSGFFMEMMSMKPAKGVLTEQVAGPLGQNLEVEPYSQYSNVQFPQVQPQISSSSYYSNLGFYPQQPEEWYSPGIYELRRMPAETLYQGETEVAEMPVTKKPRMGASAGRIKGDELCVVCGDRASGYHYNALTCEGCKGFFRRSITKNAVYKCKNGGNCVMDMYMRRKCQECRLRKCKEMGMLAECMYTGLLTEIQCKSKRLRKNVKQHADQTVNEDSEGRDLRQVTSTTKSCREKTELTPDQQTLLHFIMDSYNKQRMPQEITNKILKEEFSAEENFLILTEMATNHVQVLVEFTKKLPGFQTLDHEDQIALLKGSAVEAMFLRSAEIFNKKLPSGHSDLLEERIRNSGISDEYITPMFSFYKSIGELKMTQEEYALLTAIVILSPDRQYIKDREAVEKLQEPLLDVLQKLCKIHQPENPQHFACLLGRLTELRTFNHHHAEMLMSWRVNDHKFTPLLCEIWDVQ
Assay [12] is described as follows: qHTS assay to identify small molecule agonists of the farnesoid-X-receptor (FXR) signaling pathway - cell viability counter screen (AID 743218; active = well fitted curve in the direction sought with a large enough effect in the repeat runs; an effect the other way counts as inactive or inconclusive; note: % is set by controls: 0 for no effect and ±100 for the full control effect; nearly all actives have a fitted effect of over 45% in size). In outline:
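HEK 293T FXR-bla cells; 5 h pre-incubation, 16 h compound exposure at 37 C; LiveBLAzer substrate 2 h RT, then CellTiter-Glo 30 min RT, luminescence.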

In assay [13] the target is Bile acid receptor (Homo sapiens) (UniProt Q96RI1). As to the kind of experiment: qHTS assay to identify small molecule agonists of the farnesoid-X-receptor (FXR) signaling pathway (AID 743220; active = well fitted activation curve with a large enough effect in the signal ratio in the repeat runs, not every such curve was filed as active; the % refers to the signal ratio; note: % is set by controls: 0 for no effect and ±100 for the full control effect). The gist of the method:
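Beta-lactamase reporter under UAS control in GeneBLAzer FXR HEK 293T cells (5000/well) measured with LiveBLAzer FRET substrate after 2 h at room temperature. Compound exposure lasted 16 h at 37C.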

Assay [14] in a line: qHTS assay to identify small molecule antagonists of the farnesoid-X-receptor (FXR) signaling pathway - cell viability counter screen (AID 743221; active = well fitted cell-killing curve with a large enough effect in the repeat runs, not every such curve was filed as active). The gist of the method:
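Compound effects on cell number were measured as CellTiter-Glo luminescence in HEK 293T cells expressing FXR-UAS-bla, after 16 h at 37 C with 50 uM CDCA (final).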

The target in assay [15] is Nuclear receptor ROR-gamma (Homo sapiens) (UniProt P51449). The experiment in a line: qHTS assay to identify small molecule antagonists of the retinoid-related orphan receptor gamma (ROR-gamma) signaling pathway (AID 1159521; active = well fitted curve in the direction sought with a large enough effect in the repeat runs; an effect the other way counts as inactive or inconclusive). In outline:
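Screening format: cell-based luciferase reporter in CHO cells with doxycycline-inducible RORγ. Compound pre-exposure lasts 2 h, doxycycline is 1 uM final, induction runs 16 h at 37 C, and ONE-Glo luminescence is read.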

Assay [16] is described as follows: qHTS assay to identify small molecule agonists of the AP-1 signaling pathway - cell viability counter screen (AID 1159525). Note: nearly all actives have a fitted effect of over 55% in size. In outline:
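AP-1-bla ME-180 cells in Opti-MEM with 0.5% dialyzed FBS, compound exposure 5 h at 37 C in 15-point titration. Viability read in the same wells as ATP content by CellTiter-Glo luminescence, normalised to tetra-n-octylammonium bromide and DMSO controls.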

A short description of assay [17]: qHTS assay to identify small molecule agonists of the peroxisome proliferator-activated receptor delta (PPARd) signaling pathway - cell viability counter screen (AID 743211; active = well fitted curve in the direction sought with a large enough effect in the repeat runs; an effect the other way counts as inactive or inconclusive; note: % is set by controls: 0 for no effect and ±100 for the full control effect; nearly all actives have a fitted effect of over 55% in size). The gist of the method: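 Following 5 h plating at 37 C and 5% CO2, PPARd UAS-bla HEK293H cells took up test compounds for 17 h. Viability was quantified by luminescence 30 min after CellTiter-Glo addition at room temperature.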

The target of assay [18] is Peroxisome proliferator-activated receptor delta (Homo sapiens) (UniProt Q03181). As to the kind of experiment: qHTS assay to identify small molecule antagonists of the peroxisome proliferator-activated receptor delta (PPARd) signaling pathway (AID 743215; active = well fitted inhibition curve with a large enough effect in the signal ratio in the repeat runs, not every such curve was filed as active; the % refers to the signal ratio). The gist of the method: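 Read-out is beta-lactamase FRET fluorescence, measured 2 h after substrate addition at room temperature. Beforehand, UAS-bla HEK293H cells carrying the PPARd reporter were exposed to compounds with L165041 at 300 nM final for 17 h at 37 C.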

Assay [19] deals with Vitamin D3 receptor (Homo sapiens) (UniProt P11473). The experiment in a line: qHTS assay to identify small molecule antagonists of the vitamin D receptor (VDR) signaling pathway (AID 743223; active = well fitted inhibition curve with a large enough effect in the signal ratio in the repeat runs, not every such curve was filed as active; the % refers to the signal ratio; note: % is set by controls: 0 for no effect and ±100 for the full control effect). In outline: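 Beta-lactamase activity in VDR-bla cells is measured by FRET substrate fluorescence (2 h, room temperature) after cells spend 16 h at 37C with test compound and 3 nM final 1alpha,25-dihydroxyvitamin D3.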
Sequence of Vitamin D3 receptor (Homo sapiens) (P11473 whole entry, looked up): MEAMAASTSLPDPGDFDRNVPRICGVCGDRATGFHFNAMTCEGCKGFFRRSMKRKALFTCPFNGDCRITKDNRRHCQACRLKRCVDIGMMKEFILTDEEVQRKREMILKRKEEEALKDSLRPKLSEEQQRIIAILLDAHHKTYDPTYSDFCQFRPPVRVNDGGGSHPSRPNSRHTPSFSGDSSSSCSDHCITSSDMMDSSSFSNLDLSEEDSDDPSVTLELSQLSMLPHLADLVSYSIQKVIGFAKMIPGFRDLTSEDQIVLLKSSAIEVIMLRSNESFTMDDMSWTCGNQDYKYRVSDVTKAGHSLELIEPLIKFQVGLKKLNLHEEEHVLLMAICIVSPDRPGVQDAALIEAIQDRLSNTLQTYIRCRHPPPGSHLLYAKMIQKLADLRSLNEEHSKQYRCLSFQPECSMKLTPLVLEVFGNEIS

Assay [20] shares this target. As to the kind of experiment: qHTS assay to identify small molecule agonists of the vitamin D receptor (VDR) signaling pathway (AID 743222). Note: % is set by controls: 0 for no effect and ±100 for the full control effect. The gist of the method:
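VDR-bla cells, 2,000/well; 4 h preincubation 37C; cpd (DMSO) 16 h; LiveBLAzer B/G substrate 2 h RT; fluorescence intensity read.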

Sequence of Retinoic acid receptor RXR-alpha (Homo sapiens) (P19793 whole entry, looked up): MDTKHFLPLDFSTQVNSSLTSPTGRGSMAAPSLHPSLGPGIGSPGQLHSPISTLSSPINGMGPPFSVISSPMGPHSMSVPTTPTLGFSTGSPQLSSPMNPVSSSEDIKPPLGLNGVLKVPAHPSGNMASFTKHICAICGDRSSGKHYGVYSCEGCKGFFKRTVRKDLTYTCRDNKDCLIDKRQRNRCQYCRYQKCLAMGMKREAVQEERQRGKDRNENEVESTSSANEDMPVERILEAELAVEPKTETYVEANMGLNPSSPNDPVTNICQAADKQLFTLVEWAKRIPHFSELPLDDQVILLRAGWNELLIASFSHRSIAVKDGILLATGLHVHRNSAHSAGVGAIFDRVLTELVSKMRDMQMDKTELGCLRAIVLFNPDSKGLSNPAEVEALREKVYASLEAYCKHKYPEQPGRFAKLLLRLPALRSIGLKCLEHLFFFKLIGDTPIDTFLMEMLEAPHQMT

In the case of `CC(=O)[O-].CC(=O)[O-].CC(=O)[O-].[Sb+3]`, the viability change, negative = cytotoxic in assay [1] was -8.28% [at 6.26 µM]; in assay [3] it was 0.879% [at 6.95 µM]. The figures for the activity change, negative = cytotoxicity in [2] and in assay [6] were -16.2% [at 5.95 µM] and -11.4% [at 6.95 µM], respectively. Also, the activity, negative = cytotoxic in assay [4] is -2.51% [at 6.95 µM]. Also, the figures for the activation in [5], in assay [8] and in assay [9] were 3.53% [at 6.95 µM], -1.15% [at 2.72 µM] and -1.11% [at 2.71 µM], respectively. In addition, the activity, negative = cytotoxicity in [7] is 1.09% [at 3.27 µM].

As to `CCOC(=O)CCN(SN(C)C(=O)Oc1cccc2c1OC(C)(C)C2)C(C)C`, the Potency entry in assay [10], in [1], in assay [11], in [12], in [13] and in [14] was “inactive” in each case. The Potency result in [2], in [4], in [5], in [6] and in [16] was “inactive” throughout. Besides, in [15], the Potency is 30.6 µM (active).

For the compound `O=C(NC(=O)c1c(F)cccc1F)Nc1ccc(Oc2ccc(C(F)(F)F)cc2Cl)cc1F`, the Potency entry in assay [17], in assay [18], in assay [11], in [13], in assay [14] and in assay [3] was “inactive” in each case. In addition, the Potency result in assay [4], in assay [5] and in assay [6] was “inactive” throughout. Also, the Potency in assay [15] is 24.3 µM (active).

Turning to `CC(=O)C(Cl)C(=O)N(C)C` (centres undefined), the Potency result in assay [10], in assay [1], in assay [18], in [14], in [19] and in assay [2] was “inactive” in each case. In addition, the Potency entry in [4], in [5], in assay [6], in assay [16], in assay [8] and in assay [9] was “inactive” each time.

Regarding `FC(F)C(F)(F)OCC(Cn1cncn1)c1ccc(Cl)cc1Cl` (centres undefined), the Potency result in [10], in [13], in [20], in assay [19], in [3] and in assay [4] was “inactive” each time. Moreover, the Potency result in assay [5], in assay [6], in assay [16], in [8] and in assay [9] was “inactive” in each case.
